Measurements from PubChem BioAssay (Tox21).
A number with no mark means an inactive call. Activity calls are given as the source filed them. Calls come from the whole dose curve.
% is set by controls: 0 for no effect and ±100 for the full control effect; potency is the fitted concentration of half-maximal effect.

What follows are molecules tested against Estrogen receptor (Homo sapiens) (UniProt P03372) (assay: qHTS assay to identify small molecule agonists of the estrogen receptor alpha (ER-alpha) signaling pathway in the presence of an antagonist (AID 1259383; note: nearly all actives have a fitted effect of over 15% in size; for activation: top concentration of the series differs between compounds)). Conditions: VM7Luc4E2 cells, ERE-luciferase, +ICI-182,780, 22 h; series mostly up to 92.4 µM; activation: at the top concentration.
Chain of Estrogen receptor (Homo sapiens) (P03372 whole entry, looked up): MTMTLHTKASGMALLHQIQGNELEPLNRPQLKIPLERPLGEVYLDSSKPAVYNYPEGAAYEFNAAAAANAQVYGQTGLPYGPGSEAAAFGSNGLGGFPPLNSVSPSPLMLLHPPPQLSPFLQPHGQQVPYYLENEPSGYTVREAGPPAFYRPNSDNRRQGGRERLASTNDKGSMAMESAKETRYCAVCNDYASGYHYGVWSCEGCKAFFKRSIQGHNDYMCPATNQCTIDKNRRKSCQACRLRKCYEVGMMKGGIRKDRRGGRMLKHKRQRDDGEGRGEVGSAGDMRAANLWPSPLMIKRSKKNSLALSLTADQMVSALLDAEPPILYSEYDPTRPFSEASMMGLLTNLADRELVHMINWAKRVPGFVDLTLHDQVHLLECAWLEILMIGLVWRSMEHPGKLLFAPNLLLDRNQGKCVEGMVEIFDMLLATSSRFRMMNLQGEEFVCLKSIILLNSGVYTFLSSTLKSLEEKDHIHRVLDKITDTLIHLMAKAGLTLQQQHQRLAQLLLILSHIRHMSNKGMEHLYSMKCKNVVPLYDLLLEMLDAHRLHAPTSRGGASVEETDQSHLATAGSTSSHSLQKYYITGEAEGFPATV
Text: National Center for Advancing Translational Sciences [NCATS] NIH Chemical Genomics Center [NCGC] U.S. Environmental Protection Agency [EPA] National Institutes of Environmental Health Sciences [NIEHS] National Toxicology Program [NTP] Assay overview: Estrogen receptor (ER), a member of nuclear hormone receptor plays an important role in development, metabolic homeostasis and reproduction. Two subtypes of ER, ER-alpha and ER-beta, have similar expression patterns with some uniqueness in both types. Endocrine disrupting chemicals (EDCs) and their interactions with steroid hormone receptors like ER causes disruption of normal endocrine function. Therefore, it is important to understand the effect of environmental chemicals in ER signaling pathway. For identifying ER agonists, VM7Luc4E2 cell line has been used in the current assay. VM7Luc4E2 cell line (provided by Denison MS, University of California) endogenously expresses full-length ER-alpha and is stably transfected with a plasmid containing four estrogen responsive elements (ERE) upstream of a luciferase reporter gene. This current screening for measuring luciferase reporter gene activity using VM7Luc4E2 cells against Tox21 10K library collection is a confirmation study on agonist mode screening in presence of ER-antagonist (ICI-182,780) at 10.0nM final concentration.
Assay Protocol Summary: VM7Luc4E2 cells were cultured in phenol red free assay medium containing 10% charcoal stripped FBS for 5 days prior to the assay. The cells were dispensed at 4,000 cells in 4uL of assay medium per well into white wall/solid-bottom 1536-well plates (Corning Life Sciences, Corning, NY) using a Multidrop Combi (Thermo Fisher Scientific Inc., Waltham, MA) dispenser. After the assay plates were incubated at 37C and 5% CO2 for 24hr, 1uL of 10.0nM (final concentration) ICI-182,780 or assay buffer was added using two separate tips of Flying Reagent Dispenser (FRD, Aurora Discovery, San Diego, CA). Then 23nL of compounds dissolved in DMSO at 15 concentrations and positive controls or DMSO only was transferred to the assay plates by a Pintool station (Wako, San Diego, CA). The assay plates were incubated at 37C and 5% CO2 for 22hr. For luciferase read, 4uL/well ONE-Glo reagent (Promega Corporation, Madison, WI) was added to each well using FRD and after 30min incubation at room temperature, luminescence signal was measured on ViewLux plate reader (PerkinElmer, Shelton, CT).
CC(C)(C)c1ccc(C(O)CCCN2CCC(C(O)(c3ccccc3)c3ccccc3)CC2)cc1 (stereo not given) was tested, and the “activation” value was -0.219% [at 42.5 µM]. In the case of NC(=O)c1cccc([N+](=O)[O-])c1, the “activation” value is reported as -2.57%. With OCCN1CCN(CCCN2c3ccccc3Sc3ccc(C(F)(F)F)cc32)CC1 the “activation” value was -1.78% [at 42.5 µM]. With COc1ccc(-c2coc3cc(O)ccc3c2=O)cc1 the Potency was 1.09 µM (active). For Oc1cc(Cl)cc(Cl)c1Cl, the “activation” value was 0.203%. With Cl[Si](Cl)(c1ccccc1)c1ccccc1 the “activation” value was -1.01%. With Cc1cccc(C)c1NC(=O)c1ccc(N)cc1 the “activation” value was -1.24% [at 42.5 µM]. With CCn1c2ccccc2c2cc([N+](=O)[O-])ccc21 the “activation” value was -1.38%. O=C(O)c1cc(-c2ccc(F)cc2F)ccc1O was tested, and the “activation” value was 6.89% [at 42.5 µM]. For CC1(C)CCC[C@]2(C)[C@H]3CC(=O)O[C@]3(C)CC[C@@H]12, the “activation” value was -2.26%. CCCCCCCC was tested, and the “activation” value was -1.32%. In the case of CN1CCN(Cc2cc(-c3ccc4[nH]c(=O)oc4c3)co2)[C@@H](c2ccc(F)cc2)C1, the “activation” value is reported as -2.59%. With CCCCOC(=O)CO the “activation” value was -0.261%. For CC(C)CCOC(=O)/C=C/c1ccccc1, the “activation” value was 6.44%. Molecule CC(C)(C)CC(C)(C)c1ccc(Nc2ccc(C(C)(C)CC(C)(C)C)cc2)cc1 has an activation of 1.18% [at 8.39 µM]. With Cc1cccc(C(=O)O)c1O the “activation” value was -0.217% [at 42.5 µM]. For O=C1c2ccccc2C(=O)N1SC1CCCCC1, the Potency was “inactive”. For COc1ccc2c(c1)c(CC(=O)OC/C=C(\C)CC/C=C(\C)CCC=C(C)C)c(C)n2C(=O)c1ccc(Cl)cc1, the “activation” value was -0.642% [at 42.5 µM]. For Cc1cc(C(C)(C)C)c(O)c(C)c1Cn1c(=O)n(Cc2c(C)cc(C(C)(C)C)c(O)c2C)c(=O)n(Cc2c(C)cc(C(C)(C)C)c(O)c2C)c1=O, the “activation” value was 0.0258%. In the case of CCCCCC/C=C\CCCCCCCC(=O)O, the “activation” value is reported as -0.198%. For Cc1cc(-c2ccc(N=Nc3cc(S(=O)(=O)O)c4ccccc4c3N)c(C)c2)ccc1N=Nc1cc(S(=O)(=O)O)c2ccccc2c1N, the “activation” value was -16%. In the case of CN1CCCCC1CCN1c2ccccc2Sc2ccc(S(C)=O)cc21 (stereo not given), the “activation” value is reported as -1.93% [at 42.5 µM]. For CN1CCN2c3ccccc3Cc3ccccc3C2C1 (stereo not given), the “activation” value was 0.442% [at 42.5 µM]. Nc1ccc(Oc2ccc(Cl)cc2)cc1 was tested, and the “activation” value was 3.57%. With Nc1cc(Cl)c(O)c(Cl)c1 the “activation” value was 0.974%. Work on O=C(O)O yielded an activation of 10.5% [at 8.39 µM]. For COc1ccc2cc1Oc1ccc(cc1)C[C@H]1c3c(cc4c(c3Oc3cc5c(cc3OC)CCN(C)[C@@H]5C2)OCO4)CCN1C, the “activation” value was -5.1% [at 42.5 µM]. C[C@H]1NCc2cc(-c3ccc4c(=O)c(C(=O)O)cn(C5CC5)c4c3OC(F)F)ccc21 gave an activation of -0.399% [at 19 µM]. With OC1CCCc2ccccc21 (stereo not given) the “activation” value was -0.0919%. In the case of OC12N=C(c3ccccc3)SC1Cc1cc(Cl)ccc12 (stereo not given), the Potency is reported as 1.93 µM (active). CC(C)Cn1cnc2c(N)nc3ccccc3c21 was tested, and the activation was -0.124% [at 19 µM]. c1ccc(C(O[C@@H]2CCCN(CCc3ccc4c(c3)OCO4)C2)c2ccccc2)cc1 was tested, and the “activation” value was -1.36%. In the case of CC(=O)OCC=C(C)C, the “activation” value is reported as -0.158% [at 42.5 µM]. In the case of Cc1ccc(C(C)C)cc2c(C)ccc1-2, the “activation” value is reported as 0.543% [at 42.5 µM]. For CCCCC(CC)COC(=O)CCCCC(=O)OCc1ccccc1 (stereo not given), the “activation” value was -0.547%. In the case of CCCCCC(C)OC(=O)COc1ccc(Cl)c2cccnc12 (stereo not given), the “activation” value is reported as 0.262%. With Cc1c(C)c2c(c(C)c1OC(=O)c1cccnc1)CC[C@@](C)(CCC[C@H](C)CCC[C@H](C)CCCC(C)C)O2 the “activation” value was 0.0815% [at 42.5 µM]. With Cc1ccc(O)c(O)c1 the “activation” value was 0.194%. With C=C(CC)C(=O)c1ccc(OCC(=O)O)c(Cl)c1Cl the Potency was “inactive”. For CCN(CCN)c1cccc(C)c1, the Potency was “inactive”.
